Reference: PubChem BioAssay (Tox21)
“And” between values parts separate entries of the source, which are not always exact repeats. Equal entries are not always repeated. Inconclusive results are not listed. Where a call stands in place of a potency, no number is given. The source made the active and inactive calls. The call rests on the fitted dose curve; in most records, active means well fitted cell-killing curve with a large enough effect in the repeat runs; inconclusive means weak or mixed curves, or effect the other way; inactive means no such curve, though single readings can be large or run the other way.

Assay: qHTS assay to identify aromatase inhibitors - cell viability counter screen (AID 743084);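 further: cells stimulated with testosterone during compound exposure; nearly all actives have a fitted effect of over 55% in size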
Conditions: MCF-7 aro ERE viability, CellTiter-Fluor, 24 h; series mostly up to 70.3 µM; activity change, negative = cytotoxicity: at the top concentration
Potency means the concentration at half of the fitted maximal effect.

| Compound | Potency | activity change, negative = cytotoxicity |
| --- | --- | --- |
| CO[C@H]1C=CO[C@@]2(C)Oc3c(C)c(O)c4c(O)c(c(/C=N/N5CCN(C)CC5)c(O)c4c3C2=O)NC(=O)/C(C)=C\C=C[C@H](C)[C@H](O)[C@@H](C)[C@@H](O)[C@@H](C)[C@H](OC(C)=O)[C@@H]1C | 23.7 µM (active) and 15.4 µM (active) and 15.5 µM (active) |  |
| NC(=O)NO | inactive |  |
| CC1=C(/C=C/C(C)=C/C=C/C(C)=C/C(=O)O)C(C)(C)CCC1 |  | -8.21% (inactive) |
| NCCNc1cccc2ccccc12 | inactive |  |
| c1ccc2[nH]c(-c3cscn3)nc2c1 | inactive |  |
| O=C1OC(c2ccc(O)cc2)(c2ccc(O)cc2)c2ccccc21 | inactive |  |
| NC(=O)N/N=C/c1ccc([N+](=O)[O-])o1 | inactive |  |
| CC1=NN(c2ccccc2)C(=O)C1 | inactive |  |
| Cc1cccc(Nc2cc(Cl)nc(SCC(=O)O)n2)c1C | inactive |  |
| C[C@]12C[C@H](O)[C@H]3[C@@H](CCC4=CC(=O)CC[C@@]43C)[C@@H]1CC[C@@H]2C(=O)CO | inactive |  |
| CCn1cc(C(=O)O)c(=O)c2ccc(C)nc21 | inactive |  |
| CC(=O)/C=C/C1=C(C)CCCC1(C)C | inactive |  |
| COc1ccccc1NC(=O)CC(C)=O | inactive |  |
| CC(C)=CCC/C(C)=C/CO | inactive |  |
| C[C@]12CC[C@@H]3c4ccc(O)cc4C[C@@H](CCCCCCCCCS(=O)CCCC(F)(F)C(F)(F)F)[C@H]3[C@@H]1CC[C@@H]2O (stereo partly drawn) | inactive |  |
| O=C(OCc1ccccc1)c1ccccc1 | inactive |  |
| O=C(O)CN(CC(=O)O)CC(=O)O | inactive |  |
| CCCCOCCOCCSC#N | inactive |  |
